# This is a sample that favours compounds with a hit; in the whole collection about 0.9% have one here.
# SRC3 TRFRET art: TR-FRET artefact, counter-screen to PPARgamma/SRC-3 agonist assay | PPARgamma/SRC-3 format; active compounds read high | TR-FRET ratio at 8 µM | 0.39% of 99,000 active
# PPARg SRC3 recr: promotes SRC-3 coactivator recruitment by human PPARgamma. biochemical PPARgamma/SRC-3 coactivator recruitment assay. activation, % at 8 µM. P37231. 0.26% of 200,000 active; in the data active = activation above about 23%;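 also: 0% = DMSO and 100% = reference agonist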
# Target sequence (P37231 whole entry, looked up): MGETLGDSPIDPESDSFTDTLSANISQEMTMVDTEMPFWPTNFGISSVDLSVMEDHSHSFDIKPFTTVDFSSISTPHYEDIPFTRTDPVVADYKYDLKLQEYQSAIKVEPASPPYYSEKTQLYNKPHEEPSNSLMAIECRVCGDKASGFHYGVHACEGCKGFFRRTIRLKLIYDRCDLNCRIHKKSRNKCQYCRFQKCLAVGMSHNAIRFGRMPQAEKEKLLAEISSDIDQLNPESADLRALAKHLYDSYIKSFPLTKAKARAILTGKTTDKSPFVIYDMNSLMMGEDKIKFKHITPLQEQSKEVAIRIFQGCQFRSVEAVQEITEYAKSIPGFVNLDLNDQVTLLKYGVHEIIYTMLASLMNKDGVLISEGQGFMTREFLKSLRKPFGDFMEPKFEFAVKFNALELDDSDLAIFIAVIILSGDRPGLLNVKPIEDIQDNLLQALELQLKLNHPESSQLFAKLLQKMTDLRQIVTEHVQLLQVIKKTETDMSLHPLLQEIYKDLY
# PPARg SRC1 recr: agonists of human PPARgamma SRC-1 coactivator recruitment; P37231; PPARgamma-SRC-1 coactivator recruitment biochemical assay; activation, % at 8 µM; 0.41% of 200,000 active; in the data active = activation above about 19%;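 also: 0% = DMSO and 100% = reference agonist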
# PPARg SRC2 recr: promotes SRC-2 coactivator recruitment by human PPARgamma. AID 1032. 0.34% of 200,000 active. P37231. PPARgamma LBD-SRC-2 recruitment, biochemical. activation, % at 8 µM; in the data active = activation above about 22%;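 also: 0% = vehicle and 100% = reference agonist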
# TR-FRET SRC-2 ct: counter-screen for PPARgamma SRC-2 recruitment agonists: TR-FRET artefact; active compounds read high; TR-FRET ratio at 8 µM; 0.4% of 200,000 active
# SRC1 TRFRET art: flags TR-FRET format artefacts in PPARgamma SRC-1 recruitment agonist screen. AID 1051. 0.34% of 99,000 active. TR-FRET ratio at 8 µM. TR-FRET detection artefact counter-screen, emission ratio; active compounds read high; in the data active = TR-FRET ratio above about 2300
# The depositor's hits bear a star; . = not tested or not shown. Rule as the data show it, unless noted: active = TR-FRET ratio above about 2000; inactive = the rest.
SMILES,SRC3 TRFRET art,PPARg SRC3 recr,PPARg SRC1 recr,PPARg SRC2 recr,TR-FRET SRC-2 ct,SRC1 TRFRET art
CCCOc1ccc(N2C(=O)CC(N3CCC(c4nc5ccccc5o4)CC3)C2=O)cc1 (configuration not stated),1567,-1,-1,4,1543,1723
O=c1c(Cl)c(Cl)cnn1-c1ccccc1,1630,3,2,2,1411,1870
COc1ccc(/C=C2/C(=O)N(Cc3ccccc3)N=C2C)cc1,1500,4,1,0,1595,1736
Nc1c(C(=O)Nc2ccccc2)sc2nc3c(c(-c4ccco4)c12)CCC3,.,14,6,10,1681,.
COC(=O)c1ccccc1NC(=O)c1cn(-c2ccc(C)c(C)c2)c(=O)c2ccccc12,1579,9,1,3,1685,1931
Cn1c(C(=O)NCc2ccco2)cc2c(=O)[nH]c3ccccc3c21,1309,0,23*,6,1736,2510*
NS(=O)(=O)c1ccc(N/C=C\C(=O)c2ccc(F)cc2)cc1,1596,-2,-2,-9,1546,1676
CCOC(=O)Nc1ccc(Cc2ccncc2)cc1,1554,-4,2,-8,1405,1666
Cc1ccc(S(=O)(=O)c2cn(Cc3ccc(F)cc3)c3cc4c(cc3c2=O)OCO4)cc1,2414*,0,-10,-7,1947,2093
Cc1cc(C)c2c(c1)NC(c1cc3c(cc1Br)OCO3)C1CC=CC21 (configuration not stated),1516,0,45*,6,1654,3042*
COCc1cc(C)nc(Nc2ccc(C)cc2C)c1C#N,.,14,14,19,1983*,.
c1ccc(-n2ncc3c2ncn2nc(-c4ccco4)nc32)cc1,.,15,12,47*,2763*,.
O=C(CCCc1ccccc1)NCc1ccc(F)cc1,1559,-1,2,-9,1572,1848
Cc1nnc(NC(=O)c2nn(CC(C)C)c(=O)c3ccccc23)s1,1608,0,4,-5,1528,2336*
O=C(CNC(=O)c1cccs1)OCC(=O)c1ccc2ccccc2c1,.,3,-5,10,1722,.
Cc1cc2cc(CNC(=O)C3CC3)ccc2n1C,.,-6,-4,-1,1455,.
CC(=O)NC1=NC(=O)/C(=C/c2cc(C)n(-c3cccc(C(=O)O)c3)c2C)S1,1697,2,0,5,1638,2073
COc1cc(OC)cc(-c2nnc(SCC(=O)N(Cc3ccccc3)C(C)(C)C)o2)c1,.,5,17,23*,1712,.
COc1ccc(C2CC(c3ccc(Br)cc3)=NN2C(=O)CSC2=NCCS2)cc1 (configuration not stated),2257*,5,-8,9,1826,1958
CCN(CC)c1ccc(NC(=O)c2ccccc2)cc1S(=O)(=O)Nc1ccccc1OC,2080*,3,6,-5,1639,2017
Brc1cc2c(cc1C1Nc3ccccc3C3C=CCC31)OCO2 (configuration not stated),1653,-2,2,3,1622,1682
Cc1ccc(CN2CCN(Cc3ccc(OC(C)C)cc3)CC2CCO)o1 (configuration not stated),1418,-2,2,-4,1596,1584
S=c1[nH]nc(-c2ccc(Cl)cc2)n1-c1ccc2c(c1)OCCO2,1832,13,17,21,1817,2170
O=C(Cc1sc(-c2ccccc2Cl)nc1-c1ccccc1)Nc1ccccc1,.,1,75*,6,1609,.
COC(=O)Sc1nnc(-c2ccc(Br)cc2)o1,.,63*,45*,54*,2802*,.
SMILES,SRC3 TRFRET art,PPARg SRC3 recr,PPARg SRC1 recr,PPARg SRC2 recr,TR-FRET SRC-2 ct,SRC1 TRFRET art
Cc1c(C(=O)Nc2ccncc2)sc2nc(-c3ccc(F)cc3)cn12,2105*,13,6,22,1995*,2289
COc1cc(OC)c(-c2c3cc(O)c(=O)cc-3oc3cc(O)c(O)cc23)cc1OC,1808,3,1,8,1611,2053
COC(=O)c1c(NC(=O)Cc2ccccc2)sc(C)c1C,.,-8,-4,-1,1586,.
CC(=O)Nc1ccc(-c2nnc(SCC(=O)c3ccc4c(c3)Cc3ccccc3-4)n2C)cc1,.,24,13,17,2129*,.
COc1ccc(-c2nn(CCC(=O)O)cc2/C=C/C(=O)O)cc1[N+](=O)[O-],1507,-5,-2,-8,1556,1665
COc1ccc(OCC(=O)NC(=S)Nc2ccc3c4c(cccc24)CC3)cc1,2132*,13,8,3,1730,2059
CC(C)c1c(C#N)c(N)nc(SCC(=O)c2cc3ccccc3oc2=O)c1C#N,1619,-6,8,10,1505,1872
Cc1ccc(-c2cc(-c3ccccc3)c(C#N)c(Br)n2)cc1,1644,-1,56*,-2,1632,3299*

# Source: PubChem BioAssay (The Scripps Research Institute Molecular Screening Center)
